Measurements taken from PubChem BioAssay (NCATS).
Inconclusive results are not listed. The source made the active and inactive calls. Calls come from the whole dose curve; as a rule, active = well fitted inhibition curve with a large enough effect; inconclusive = small, poorly fitted or top-dose-only effect; inactive = flat fitted curve, though single readings scatter.

Key:
Test in all cases: qHTS profiling for inhibitors of Plasmodium falciparum proliferation (AID 504749); note: nearly all actives have a fitted effect of over 60% in size
Settings in all cases: P. falciparum in erythrocytes, SYBR Green DNA, 72 h; series mostly up to 28.7 µM
[1] = test system: CP217
Method in brief: (§1)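 Quantitative HTS: compounds pinned into medium, infected erythrocytes added (0.3% parasitemia, 2.5% hematocrit), 72 h culture at 37 C under 5% CO2. Saponin/Triton lysis with SYBR Green I, overnight RT, then fluorescence read.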

[2] = test system: CP237
Method in brief: as §1

[3] = test system: CP238
Method in brief: as §1

[4] = test system: CP247
Method in brief: as §1

[5] = test system: CP250
Method in brief: as §1

[6] = test system: CP252
Method in brief: as §1

[7] = test system: CP256
Method in brief: as §1

[8] = test system: CP260
Method in brief: as §1

[9] = test system: CP262
Method in brief: as §1

[10] = test system: CP265
Method in brief: as §1

[11] = test system: CP266
Method in brief: as §1

[12] = test system: CP268
Method in brief: as §1

[13] = test system: CP269
Method in brief: as §1

[14] = test system: CP286
Method in brief: as §1

[15] = test system: CP291
Method in brief: as §1

[16] = test system: CP297
Method in brief: as §1

[17] = test system: CP305
Method in brief: as §1

[18] = test system: CP315
Method in brief: as §1

[19] = test system: CP325
Method in brief: as §1

[20] = test system: CP329
Method in brief: as §1

Measured: Potency
Potency is the fitted concentration of half-maximal effect.

Nc1ccncc1
inactive: all assays above

C=C(C)[C@H]1Cc2c(ccc3c2O[C@@H]2COc4cc(OC)c(OC)cc4[C@@H]2C3=O)O1
not listed: [9] | [13] | [15]
inactive: all other assays above

NCC(O)c1ccc(O)cc1 (stereo not drawn)
not listed: [11]
inactive: all other assays above

Cc1ncc(CNC(=O)N(CCCl)N=O)c(N)n1
inactive: all assays above

CN(C)CCc1ccc(O)cc1
not listed: [11]
inactive: all other assays above

COc1ccc(C(CN(C)C)C2(O)CCCCC2)cc1 (stereo not drawn)
active: [2] 7.08 µM
not listed: [10] | [11] | [16] | [19]
inactive: all other assays above

CC(=O)[C@H]1CC[C@H]2[C@@H]3CC[C@H]4C[C@H](O)CC[C@]4(C)[C@H]3C(=O)C[C@]12C
inactive: all assays above

Oc1ccccc1-c1ccccc1
inactive: all assays above

Oc1cccc2cccnc12
inactive: all assays above

CCC(C(N)=O)N1CCCC1=O (stereo not drawn)
not listed: [9]
inactive: all other assays above

Clc1ccc(COC(Cn2ccnc2)c2ccc(Cl)cc2Cl)cc1 (stereo not drawn)
active: [1] 2.51 µM | [2] 1.26 µM | [3] 6.31 µM | [4] 3.16 µM | [5] 5.01 µM | [6] 3.98 µM | [7] 7.08 µM | [8] 2.51 µM | [9] 4.78 µM | [10] 2.51 µM | [12] 15.1 µM | [13] 4.78 µM | [14] 3.98 µM | [15] 7.57 µM | [16] 3.79 µM | [17] 13.5 µM | [18] 15.1 µM | [19] 9.53 µM | [20] 10.7 µM

COc1ccccc1N1CCNCC1
not listed: [8]
inactive: all other assays above

CC[N+](CC)(CC)CC
inactive: all assays above

OCCOc1ccccc1
inactive: all assays above
